From PubChem
A selection: hits, their analogues and other compounds. The true share with any hit is near 27%.
CYP2C19 inh: blocks human cytochrome P450 2C19; CYP2C19 Supersomes, luciferin-H EGE luminescence, 30 min; inhibition, % at 5 µM; 96,000 tested, 21% active;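 active means CYP2C19 inhibition above a set limit at 5 µM in the primary screen, cut at about 50% in these data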;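 further: plate controls were negative control wells for no effect and 2.5 mM tranylcypromine positive control for full effect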
CYP2C9 inhib: human CYP2C9 inhibition; P11712; inhibition, % at 5 µM; 96,000 tested, 20% active; CYP2C9 Supersomes, luciferin-H conversion, luminescence; AID 777;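 active means blocking of liver enzyme CYP2C9 beyond about 50% at 5 µM, limit read from the data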
Target sequence (P11712 whole entry, looked up): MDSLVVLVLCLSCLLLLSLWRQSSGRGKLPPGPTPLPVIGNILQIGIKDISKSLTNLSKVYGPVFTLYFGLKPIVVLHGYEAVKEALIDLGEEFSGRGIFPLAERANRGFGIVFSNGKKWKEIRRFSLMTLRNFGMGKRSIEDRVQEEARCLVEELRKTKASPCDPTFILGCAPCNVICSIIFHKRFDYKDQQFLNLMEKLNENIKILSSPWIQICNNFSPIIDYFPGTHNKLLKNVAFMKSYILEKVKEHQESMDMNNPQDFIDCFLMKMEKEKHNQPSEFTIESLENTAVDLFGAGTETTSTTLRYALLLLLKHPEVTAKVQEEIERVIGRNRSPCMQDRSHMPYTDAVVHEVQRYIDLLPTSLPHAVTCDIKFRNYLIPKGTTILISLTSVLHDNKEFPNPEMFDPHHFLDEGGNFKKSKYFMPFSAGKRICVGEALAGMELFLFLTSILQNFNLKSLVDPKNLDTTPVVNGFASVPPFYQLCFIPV
CYP2C9 act: CYP2C9 (human) activation. P11712. recombinant CYP2C9, luciferin-H conversion, luminescence; hits give high values; factor 1 = untreated enzyme, 0 = blocked. activation factor at 5 µM. 96,000 tested, 1.4% active. AID 1024;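 active means activation factor of 2 or more for CYP2C9 at a 5 µM dose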;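 further: 0 = sulfaphenazole-blocked wells and 1 = vehicle-only wells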
Pyk2 oligo antag: blocks oligomerization of human Pyk2 in cells; Q14289; Q293 cells, Pyk2 FERM NanoBiT luminescence; hits give low values; z-score (the deposit names both 25 µM and 10 µM); 99,000 tested, 0.83% active;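 active means Z-score of -3 or lower, scaled per plate to the spread of control and sample wells; inactive means z-score above -3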;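 further: negative z-score means lost luminescence so less FERM oligomerization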
CYP2C19 activ: cytochrome P450 2C19 (human) activation; 96,000 tested, under 10 active; recombinant CYP2C19, luciferin-H EGE luminescence; hits give high values; 0 = fully inhibited enzyme, 1 = untreated enzyme; AID 1025; activation factor at 5 µM;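 active means activation factor of at least 2 at 5 µM in the primary screen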;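 further: 0 = wells with 2.5 mM tranylcypromine and 1 = vehicle-only wells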
Cav32 inh: inhibitors of human Cav3.2 T-type calcium channel. O95180. Cav3.2-expressing cells, Fluo-4 calcium fluorescence FDSS; hits give low values. B-score at 10 µM. 100,000 tested, 4% active. AID 449739;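 active means single-dose well whose peak fluorescence ratio is a statistical outlier from its plate by either plate-standardised score or position-corrected B-score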
An asterisk follows results filed as active; / = no result given.

SMILES	CYP2C19 inh	CYP2C9 inhib	CYP2C9 act	Pyk2 oligo antag	CYP2C19 activ	Cav32 inh
CCOC(=O)c1cc2sccc2n1CC(=O)N1CCc2ccccc21	14.6	25.4	0.7	-3.5*	0.9	-0.0705
CS(=O)(=O)N(CC(=O)NCc1ccccn1)Cc1ccc(Cl)cc1	/	/	/	0.13	/	0.207
COc1nc(Oc2ccc(C(=O)OCC(N)=O)cc2)nc(N(C)C)n1	-12.1	-16.3	1.2	0.47	1.1	0.911
CC(C)(C)NC(=S)NCc1cccnc1	8.8	1.1	1	-0.3	0.9	1.49
CC(C)C(=O)Nc1cccc(NC(=S)NC(=O)c2ccc([N+](=O)[O-])cc2)c1	23.4	-37.2	1.4	-0.76	0.8	-4.02*
CN(CC(=O)O)S(=O)(=O)c1ccc(F)cc1	/	/	/	0.63	/	0.0576
COc1ccc(CNS(=O)(=O)c2ccc(S(=O)(=O)N3CCCCC3)cc2)cc1	21.6	32.9	0.7	-0.12	0.8	-0.128
CCOc1ccc2nc(NC(=O)CN3CCC(n4nnc5cc(F)ccc54)CC3)sc2c1	79.6*	86.0*	0.1	-3.3*	0.2	-2.72
CSCC[C@@H](Nc1nc(-c2ccccc2)nc2c1oc1ccccc12)C(=O)O	1.7	64.0*	0.4	-0.51	1	-2
CC(C)(C)C(=O)NCCc1nc2ccccc2n1CC(=O)c1ccc(Cl)cc1	/	/	/	/	/	0.863
COc1ccc(C(c2nnnn2C2CCCC2)N2CCc3ccccc3C2)cc1OC (stereo not drawn)	47.1	29.4	0.7	-2.17	0.5	-3.97*
Cc1cccc(NC(=O)CN(C)S(=O)(=O)c2cccs2)c1	79.8*	37.9	0.6	0.32	0.2	0.0392
CCCSc1nnc(NC(=O)c2sc3nc(-c4cccs4)ccc3c2N)s1	36.1	53.2*	0.5	0.01	0.6	-9.92*
CC(=O)SCC(Cc1ccccc1)C(=O)NCC(=O)OCc1ccccc1 (stereo not drawn)	/	/	/	/	/	-5.21*
O=c1oc2c(CN3CCCCC3)c(O)ccc2cc1-c1nc2ccccc2[nH]1	54.0*	52.5*	0.5	0.32	0.5	/
NS(=O)(=O)c1ccc(CCNC(=O)c2ccccc2F)cc1	17.0	3.6	1	0.74	0.8	-0.175
Cc1nc(C(=O)Nc2cc(F)cc(Cl)c2)sc1C1(C)CC(c2ccccc2)=NO1 (stereo not drawn)	/	/	/	/	/	0.764
COc1ccc(NS(=O)(=O)c2cccc3cccnc23)cc1	/	/	/	-0.48	/	/
COC(=O)c1c(C(=O)OC)c2cc(C)ccn2c1Cl	46.7	54.1*	0.5	0.27	0.5	-0.929
CN(c1ccccc1)S(=O)(=O)c1cccc(NC(=O)Cn2cnc3ccccc3c2=O)c1	62.4*	94.0*	0.1	-1.59	0.4	-7.05*
O=C(Nc1ccc(S(=O)(=O)N2CCc3ccccc3C2)cc1)C1CCCO1 (stereo not drawn)	12.4	13.1	0.9	2.32	0.9	-3.95*
Cc1n[nH]c(=O)nc1NCCc1ccccc1	-0.8	-7.4	1.1	0.83	1	0.749
CCN(CCCNC(=O)CC(C(=O)N1CCc2ccccc21)n1ccnc1)c1ccccc1 (stereo not drawn)	93.7*	31.5	0.7	-0.53	0.1	-4.62*
Clc1cccc(-c2nn3c(-c4ccncc4)nnc3s2)c1	54.8*	-6.3	1.1	/	0.5	/
O=C(COc1ncnc2c(Cl)cc(Cl)cc12)NC1CCCCCC1	34.0	-26.3	1.3	0.16	0.7	-1.24
SMILES	CYP2C19 inh	CYP2C9 inhib	CYP2C9 act	Pyk2 oligo antag	CYP2C19 activ	Cav32 inh
CCOC(=O)c1cnc2nc(COc3ccccc3)[nH]n2c1=O	5.7	25.5	0.7	2.2	0.9	0.524
O=C(Nc1ccccc1)c1ccc(-c2ccccc2C(F)(F)F)o1	/	/	/	/	/	-1.38
c1ccc(Cn2nnc3c(Nc4ccc5c(c4)OCO5)nc(C4CC4)nc32)cc1	7.4	36.3	0.6	-0.9	0.9	-0.055
CCCC1C(c2ccc(OC)cc2)C(C#N)(C#N)C2(C#N)CC1(N)NC2=O (stereo not drawn)	-6.5	45.0	0.6	0.51	1.1	0.271
Nn1c(SCC(=O)Nc2ccc3c(c2)OCCO3)nnc1-c1ccccn1	17.7	-21.2	1.2	/	0.8	/
CCOc1cc(C)c(Cl)cc1S(=O)(=O)n1cnc2ccccc21	25.3	0.5	1	0.39	0.7	-5.67*
O=C(NNC1=C(C(=O)C(F)(F)F)CCC1)c1ccccc1O	25.6	84.6*	0.2	-1.74	0.7	-6.29*
COc1ccc(CCn2nnnc2C(CC(C)C)N2CCN(c3ncccn3)CC2)cc1OC (stereo not drawn)	33.9	76.0*	0.2	-0.9	0.7	/
